Key:
Assay in all cases: PBM binding z-score (relative to random genomic background probes); higher = stronger binding; sequences stand for … in GC…GCGATTGACAGCGTAGAATGAAGG
[1] = system: RARb homodimer (NR concentration 270 nM)
Summary of the method: (§1)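 Binding z-scores take random background probes as their reference. They come from custom Agilent 4×180K protein-binding microarrays incubated 1 h with ligand-free nuclear receptor dimers, with antibodies against each partner (one per run) detecting binding. Scanned fluorescence was regression-normalized.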

[2] = system: RARg:RXRa (NR concentration 270 nM, RXRa partner concentration 90 nM)
Summary of the method: as §1

[3] = system: RARg homodimer (NR concentration 270 nM)
Summary of the method: as §1

[4] = system: RXRa DBDmut IVT, anti-RXR (DBD mutation: RXRa K156A/R161A, NR concentration 90 nM)
Summary of the method: as §1

[5] = system: RXRa homodimer (NR concentration 180 nM)
Summary of the method: as §1

[6] = system: THRa:RXRa (NR concentration 90 nM, RXRa partner concentration 90 nM)
Summary of the method: as §1

[7] = system: THRa homodimer (NR concentration 90 nM)
Summary of the method: as §1

[8] = system: VDR:RXRa (NR concentration 270 nM, RXRa partner concentration 90 nM)
Summary of the method: as §1

[9] = system: VDR homodimer (NR concentration 270 nM)
Summary of the method: as §1

Row | Sequence | PBM binding z-score [1] | PBM binding z-score [2] | PBM binding z-score [3] | PBM binding z-score [4] | PBM binding z-score [5] | PBM binding z-score [6] | PBM binding z-score [7] | PBM binding z-score [8] | PBM binding z-score [9]
1 | GCTAGTTGGTCAGTAAAAGGTCACATACCGGTCG | 5.15 | 5.2 | 4.75 | 0.819 | 4.95 | 3.52 | 1.86 | 3.89 | 1.74
2 | TAGCCTAGGTCATTCAGGGGCCTGTATAGAAAGC | 2.65 | 4.31 | 4.02 | 1.75 | 2.48 | 3.54 | 0.286 | 2.69 | 1.04
3 | CCTTACGGGTCACTGACAGGTTATGGCATTTGGA | 3.41 | 5.79 | 4.82 | 1.85 | 5.22 | 2.9 | 0.174 | 3.75 | 0.887
4 | ATCTCTAGGTAAAAATAGTTCAGTGAATGCAAAT | 1.13 | 1.01 | 0.9 | 0.16 | 0.292 | 0.72 | 0.138 | 1.11 | 0.549
5 | ATCTCTAGTTAAAGATAGTTCAGTGAATGCAAAT | 1.14 | 0.636 | 0.66 | 0.396 | 0.579 | 0.486 | 0.212 | 1.04 | 0.858
6 | CCAGACAGGTGAGAAGGTAACTGAGCCTCGATTA | 0.357 | 0.527 | 0.335 | -0.107 | 0.0427 | 0.121 | -0.33 | -0.0476 | -0.0729
7 | CGAACTAGGTCAGAACATGACAGTGAAGGATGAT | 1.74 | 2.34 | 2.89 | 0.671 | 1.33 | 1.24 | 0.0482 | 0.229 | 0.133
8 | CGTCCAACGTCAATGCTAGGTCAGTGAAAGCATT | 2.01 | 1.36 | 1.14 | 0.107 | 0.267 | 1.6 | 0.388 | 0.103 | -0.0849
9 | TGAATGAGGTTATAAGCTCAGGGAACGTTGCAAA | -0.162 | 1.1 | 0.731 | 0.518 | 1.91 | 1.67 | 0.118 | 0.693 | 0.00669
10 | CGTCAAAGTTCAATGTAACGTAACAGAAAGCAGC | 3.56 | 4.82 | 5.45 | 4.69 | 3.78 | 1.64 | -0.0537 | 3.74 | 3.96
11 | GCTAGTTGGTCAGTAAAAGGTCACACCCCGGTCG | 5.28 | 5.17 | 4.3 | 0.0893 | 4.86 | 3.57 | 2.15 | 3.83 | 1.43
12 | TTACCAAGGTGAGCCGAGGTCGTTGATCCAACTC | 1.75 | 1.67 | 1.38 | -0.0655 | 1.77 | 4.53 | 1.49 | 4.51 | 1.98
13 | CCTTACGGGTCACTCCAGGTTGTAGCATCGGAGT | 2.84 | 4.14 | 3.94 | 1.67 | 4.11 | 4.56 | 0.074 | 3.62 | 1.05
14 | ATACCAAGGTGATCGTGGGGTCGTTGATACTAAC | 1.69 | 2.14 | 0.593 | 0.817 | 2.34 | 3.15 | 1.93 | 3.44 | 2.92
15 | CAAACTAAGTCACGAAAGGTCAAAGTCGAATGAC | 5.04 | 6.02 | 5.67 | 0.992 | 6.79 | 4.42 | 1.2 | 5.34 | 2.58
16 | CCGACTGGGCCAGAAAGGTTACCATACCATCCGG | 1.97 | 1.28 | 0.921 | -0.772 | 1.58 | 1.04 | -0.354 | 0.479 | 0.0109
17 | CCGACTGGGGCAGAAAGGTTGCCATACCATCCGG | 0.631 | 0.253 | 0.175 | -1.11 | 0.422 | -0.0628 | -0.642 | -0.0793 | -0.404
18 | TCGAGTAGGTTAGGGGCCTTCAGAATGGCGTCGA | -0.137 | -0.483 | -0.763 | -0.0601 | -0.143 | -0.36 | -0.629 | -0.482 | -0.468
19 | CGTCCAAGGTCATAGGAGGTCAGTGAGGACAGAT | 5.13 | 6.73 | 7.15 | 4.28 | 6.16 | 5.22 | 4.53 | 7.07 | 5.81
20 | ATTTGTAGGTTAGCTGGGGTCATTCAGACTAGGC | 4.03 | 4.33 | 2.95 | 2.56 | 5.57 | 5.34 | 3.84 | 6.42 | 4.65
21 | CCGACTGGGGCAGAACGGTTACCATACCATCCGG | 0.0428 | -0.0938 | 0.284 | -1.04 | -0.293 | -0.413 | -0.791 | -0.643 | -0.33
22 | ACTAGCAGGCCAAGGGTCAGTCAAGATTAGTCCG | 3.52 | 3.02 | 2.76 | 0.119 | 2.52 | 1.75 | -0.147 | 1.12 | 0.29
23 | GCTTGTAGATCATGGTTAAGAAAGACTAAGCTAA | -0.707 | -0.198 | -0.267 | 0.0641 | -0.538 | -0.389 | -0.737 | -0.404 | -0.385
24 | CCGACTGGGGCATAAGGTTCCCATAAGCCAGCCC | -0.217 | -0.0298 | -0.0621 | -0.59 | -0.271 | -0.0053 | -0.165 | -0.0761 | -0.209
25 | CCGAGTGGGTTATGGGGCATTCAGGCAACGGTGA | 0.766 | -0.124 | -0.0615 | -1.08 | 0.212 | 0.303 | 0.614 | -0.199 | 0.328
26 | CTCGCAAGGTCGGTTGAGGTGAGTATACGGATAA | 1.72 | 1.27 | 1.25 | 0.828 | 1.01 | 4.74 | 1.75 | 1.21 | 0.439

Row | Sequence | PBM binding z-score [1] | PBM binding z-score [2] | PBM binding z-score [3] | PBM binding z-score [4] | PBM binding z-score [5] | PBM binding z-score [6] | PBM binding z-score [7] | PBM binding z-score [8] | PBM binding z-score [9]
27 | ACTAGTTGGTCAGCTGAGGTCACACAGAATTCGG | 4.54 | 4.18 | 4.44 | 1.41 | 4.19 | 5.12 | 5.11 | 4.42 | 3.47
28 | CCTACTGGGCCAACAGGTCATTGATATCAACGTT | 2.5 | 2.56 | 2.13 | 0.159 | 1.91 | 1.63 | 0.207 | 1.93 | 0.761
29 | ATCGCAAGGTCGTGAGGTGAGTATACAGAAAGGC | 2.13 | 2.76 | 2.38 | 1.62 | 3.06 | 3.33 | 2.41 | 2.33 | 1.55
30 | GGAACGAGGGCAAGTTGATTGCAGAGTTTGATGG | 1.5 | 1.62 | 2.18 | 2.56 | 0.967 | 1.38 | -0.0249 | 0.675 | 2.02
31 | AGAATGAGGTTATTAAGATCAGGGGATTGCGGTC | 0.919 | 1.03 | 0.573 | 1.97 | 1.49 | 2 | 0.811 | 2.36 | 1.35
32 | TCTTGTAGATCAAAGGATAAGAAAGCCGAAGCCT | -1.11 | -0.0685 | -0.196 | 0.579 | 0.0933 | -0.444 | -0.847 | 0.22 | -0.298
33 | CCCTACGGGTCACTGACAGGTTATAGCATTTGGA | 3.42 | 5.77 | 4.37 | 0.859 | 4.97 | 2.93 | 0.405 | 3.56 | 1.07
34 | GCGACTGGGGCAAAGCAGGTTACCACAAGGTTGG | 1.08 | 0.456 | 0.439 | -0.219 | 0.39 | 3.04 | -0.328 | 0.0392 | -0.626
35 | TCATATAGTTAAAAGGTGAAAGTCGGTGTGGTAA | 1.92 | 1.69 | 0.989 | 1.66 | 2.31 | 1.6 | 0.712 | 1.52 | 0.721
36 | CCTACTGGGCCACGGAAGGTCATTGATTCAGTGA | 3.78 | 2.93 | 2.38 | -0.515 | 2.57 | 3.67 | 0.727 | 2.83 | 1.2
37 | ACAGACAGGTGATGAAGGGAACTCAGGCTATCAT | 0.0495 | 0.231 | 0.46 | -0.425 | 0.238 | 0.341 | -0.114 | -0.182 | -0.128
38 | ATCTCTAGGTAAGGCTCAGTTCAGTGAAGAACGC | 0.805 | 0.0838 | -0.0338 | 0.317 | -0.0677 | 0.831 | 0.732 | 0.553 | 1.36
39 | TCATAGAGGTAAACAGGTGAAAGTCCGTAAGTTA | 0.716 | 0.649 | 0.356 | 1.07 | 1.1 | 0.843 | -0.0526 | 0.83 | -0.0713
40 | CATACAGGGTCAGCTAGGCCAGAGAAGGGACGGC | 3.35 | 4.63 | 5.1 | 1.74 | 4.46 | 2.99 | 0.568 | 3.84 | 1.67
41 | CCTTACGGGTCAAGGTTATAGCGCGGGTGGTACG | 3.48 | 4.83 | 4.46 | 1.19 | 5.01 | 2.96 | 0.728 | 3.22 | 1.52
42 | GATACAAGGTCAAGGCCAGAGTACGCGTATTGAT | 4.63 | 5.82 | 6.11 | 2.63 | 5.5 | 3.88 | 2.35 | 4.39 | 2.41
43 | CGAACTAGGTGATCCAGGACAGTGAATACATTGA | 0.12 | 0.151 | 0.467 | 0.07 | 0.363 | 1.38 | 0.934 | 0.541 | 0.0681
44 | GCTTACGAGTCAAAGGTTATAGCATGAATAGAAT | 1.24 | 2.58 | 1.09 | 0.218 | 5 | 1.76 | -0.786 | 2.16 | -0.176
45 | TCTTCTAGGTCAGTTGGTCAGCTAACGAGCTGCC | 3.05 | 3.26 | 4.08 | 1.65 | 1.62 | 2.19 | 1.58 | 1.3 | 0.514
46 | TAGCCTAGGTCATGGGCCAGTAGACCACGCGAAC | 3.01 | 4.29 | 4.33 | -0.149 | 3.68 | 3.04 | 1.09 | 1.85 | 0.284
47 | CCTAGTGGGCCATCAGGTCATTGATATCAACGTT | 2.68 | 2.11 | 1.92 | 0.53 | 1.45 | 3.13 | 2.59 | 1.61 | 1.43
48 | TCGATTAGTTGAAGGGCAACCGACGAGTCCGTTT | 1.04 | 0.11 | 0.294 | 1.01 | 0.397 | -0.146 | -0.591 | 0.389 | 0.943
49 | ACAGACAGGTTATGAAGGTAACTCAGGCTATCAT | 0.833 | 0.914 | 0.793 | 0.197 | 0.932 | 1.51 | 0.368 | 1.3 | 0.373
50 | CCTACTGGGACAAGGTCATTGATCAGTCAAAGCA | 3.22 | 4 | 3.34 | 1.7 | 3.71 | 3.47 | 2.27 | 3.48 | 3.29
51 | CGTCAAAGTACAACTAAGGTAACGTAAAGCACGC | 1.16 | 1.03 | 1.21 | 0.971 | 0.543 | 3.77 | 1.62 | 0.523 | 0.523
52 | TTACCAAGGTGAAGGGTCGTTGATGCACGCCTTG | 1.79 | 2.19 | 1.14 | 0.00143 | 3.13 | 2.35 | 0.598 | 1.7 | 1.16
